Screens from PubChem.
Mtb bLac sens: beta-lactam sensitization of Mtb H37Rv | AID 434955 | M. tuberculosis H37Rv growth with meropenem, percent inhibition | 0.27% of 330,000 active | inhibition, % at 25 µM; call rule not given here;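 note: growth measured after seven days incubation then overnight dye step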
UGM FP inh: inhibitors of M. tuberculosis UDP-galactopyranose mutase; P9WIQ1; purified UGM, fluorescence polarization probe displacement; inhibition, % at 10 µM; 0.06% of 320,000 active; AID 504406; in the data active = inhibition above about 10%, passing the limit was not always enough
Rv3671c inh: inhibitors of M. tuberculosis serine protease Rv3671c; inhibition, % at 5.96 µM; 0.048% of 320,000 active; in the data active = inhibition above about 38%;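 note: extracellular domain of Rv3671c used as enzyme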
Target sequence (P9WHR9 whole entry, looked up, the tested form may be a part): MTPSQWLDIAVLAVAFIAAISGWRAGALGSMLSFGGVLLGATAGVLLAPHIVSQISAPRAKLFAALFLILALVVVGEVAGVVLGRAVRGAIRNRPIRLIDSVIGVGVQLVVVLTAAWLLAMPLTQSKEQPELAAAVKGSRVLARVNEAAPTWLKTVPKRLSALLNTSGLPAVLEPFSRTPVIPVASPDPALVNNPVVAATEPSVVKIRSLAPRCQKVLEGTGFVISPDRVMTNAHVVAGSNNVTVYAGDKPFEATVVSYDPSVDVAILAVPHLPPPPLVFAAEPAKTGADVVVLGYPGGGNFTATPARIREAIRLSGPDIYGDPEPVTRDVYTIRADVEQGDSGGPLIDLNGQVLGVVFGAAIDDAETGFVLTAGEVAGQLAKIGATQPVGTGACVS
Mtb FBA inh: Mtb fructose-bisphosphate aldolase inhibition. P9WQA3. purified M. tuberculosis FBA, fluorescence read-out. inhibition, % at 1 µM. 2.3% of 360,000 active
GDH-TPI counter-1: GDH-TPI coupled enzyme inhibition counter-screen. AID 588335. 1.2% of 360,000 active. inhibition, % at 4.8 µM. GDH-TPI coupled enzyme counterscreen, NADH absorbance; in the data active = inhibition above about 30%
RecA splice inh: blocks M. tuberculosis RecA intein splicing; AID 2221; cell-free RecA intein splicing, fluorescence; inhibition, % (test concentration not listed); P9WHJ3; 0.75% of 290,000 active; in the data active = inhibition above about 30%
Mtb FBA inh conf: confirmation of M. tuberculosis fructose-bisphosphate aldolase inhibitors | shares compounds with Mtb FBA inh | purified M. tuberculosis FBA, fluorescence read-out | inhibition, % at 1 µM | 78% of 5,600 active | AID 651616
GDH-TPI counter-2: counter-screen for M. tuberculosis FBA inhibitors: GDH-TPI coupled enzyme inhibition | shares compounds with Mtb FBA inh | GDH-TPI coupled enzyme counterscreen, fluorescence | inhibition, % at 1 µM | 81% of 5,600 active | AID 652141; in the data active = inhibition above about 10%
Of the large screens only hits and unclear results are named; the others gave an inactive call (follow-up assays come after a bar, where shown); ! = not active in a repeat. In the library only some 4% were active in any assay of this set; here they are far more common. Cut-off read from the data, not from the text of the source, unless noted: active = inhibition above about 27%; inactive = the rest.

Nc1cccc2nc3ccccc3cc12	Mtb FBA inh 75 (no result: UGM FP inh) | Mtb FBA inh conf inactive | GDH-TPI counter-2 inactive
CCN(C(=O)COC(=O)c1oc2ccc(OC)cc2c1C)C1CCCCC1	Mtb FBA inh 30.2 | Mtb FBA inh conf 103.3 | GDH-TPI counter-2 77.7
COc1ccc(-c2cc(C(=O)NCC3CCCO3)c3cc(C)ccc3n2)cc1 (configuration not stated)	Mtb FBA inh 76 | Mtb FBA inh conf 107 | GDH-TPI counter-2 72
c1cncc(CNc2cccc(-c3nc4ccccc4[nH]3)c2)c1	Mtb FBA inh 48 | Mtb FBA inh conf inactive | GDH-TPI counter-2 inactive
Fc1cccc2sc(Nc3nnc(-c4ccco4)o3)nc12	Mtb FBA inh 33 | Mtb FBA inh conf 198 | GDH-TPI counter-2 166
CCN(CC(=O)Nc1c(F)cccc1F)C(=O)COc1ccc2c(C)cc(=O)oc2c1	Mtb FBA inh 30 (no result: RecA splice inh) | Mtb FBA inh conf 123 | GDH-TPI counter-2 109
CC1(C)Oc2cc3oc(=O)ccc3cc2C[C@@H]1O	Mtb FBA inh 65 (no result: RecA splice inh) | Mtb FBA inh conf 105 | GDH-TPI counter-2 107
COc1ccc(NC(=O)C2(C)Cc3c(-c4ccc(C(N)=O)cc4)ccnc3O2)cc1OC (configuration not stated)	none (no result: Mtb bLac sens, UGM FP inh, Rv3671c inh, RecA splice inh)
CCCS(=O)(=O)NC(=O)C1(C)CCCN(C(=O)c2cc(C(C)(C)C)nn2C)C1 (configuration not stated)	none (no result: Mtb bLac sens, UGM FP inh, Rv3671c inh, RecA splice inh)
CCCN1CCN(C(c2cc3cc4c(cc3[nH]c2=O)OCO4)c2nnnn2C(C)(C)C)CC1 (configuration not stated)	Mtb FBA inh 66 | Mtb FBA inh conf 58 | GDH-TPI counter-2 inactive
CCCC(=O)Nc1ccc(-c2nc3cc(C)c(C)cc3o2)cc1	Mtb FBA inh 87.0 | Mtb FBA inh conf 40.2 | GDH-TPI counter-2 40.0
COc1ccc(-c2ccc3nnc(SCC(=O)N4CCCC4)n3n2)cc1	Mtb FBA inh 27 | Mtb FBA inh conf 189 | GDH-TPI counter-2 160
COCCn1cc(C(=O)NCCCOC(C)C)c2c3ccccc3n(C)c2c1=O	Mtb FBA inh 30 | Mtb FBA inh conf 128 | GDH-TPI counter-2 112
CN=C(NC)SC1CC(=O)N(c2ccccc2)C1=O (configuration not stated)	none
Cc1cccc(N2CCc3c2nc2ccccc2c3N)c1	Mtb FBA inh 69.7! | Mtb FBA inh conf 52.0 | GDH-TPI counter-2 37.2
COc1ccccc1Sc1nc(-c2ccccn2)ncc1OC	none
COc1ccccc1Oc1coc2cc(OCC(N)=O)ccc2c1=O	none
COc1ccc(/C=C/C(=O)c2ccc([N+](=O)[O-])o2)cc1	none
Cc1nn(-c2ccccc2)c(Cl)c1/C=C(\CC(=O)O)c1nc2ccccc2s1	none
Cc1cccc(NC(=O)NNC(=O)c2ccc3ccccc3c2)c1	none (no result: Rv3671c inh)
CN1C(C(=O)Nc2ccc(OC(F)(F)F)cc2)=CC(c2ccco2)=NS1(=O)=O	none
CCOC(=O)C1=C(c2ccccc2)OC(N)=C(C#N)C1c1ccncc1 (configuration not stated)	Mtb FBA inh 43.4 | Mtb FBA inh conf 66.7 | GDH-TPI counter-2 65.7
N#Cc1nnn2c1nc(N)c1c(F)cccc12	Mtb FBA inh 32.4 | Mtb FBA inh conf 170.0 | GDH-TPI counter-2 143.4
c1ccc(CCCc2nc(-c3cccnc3)no2)cc1	Mtb FBA inh 77 | Mtb FBA inh conf 52 | GDH-TPI counter-2 37
CCCC(C)NC(=O)COC(=O)c1ccc(Cl)c(S(N)(=O)=O)c1 (configuration not stated)	none
COc1ccc(COc2cccnc2N)cc1	none (no result: RecA splice inh)
O=C(NC1CCCCCC1)C(=O)NC1CCCC1	none
CC(Oc1ccc2ccc(=O)oc2c1)C(=O)NCCN1CCOCC1 (configuration not stated)	Mtb FBA inh 28 | Mtb FBA inh conf 151 | GDH-TPI counter-2 110
CCOC(=O)c1c(C)[nH]c(C(=O)N/N=C/c2cccc(OC)c2)c1C	none
CCCCc1cc(=O)oc2cc(OCc3nn[nH]n3)ccc12	Mtb FBA inh 35 | Mtb FBA inh conf inactive | GDH-TPI counter-2 inactive
CCOc1ccccc1-c1cncc(NC)n1	Mtb FBA inh 73.8 (no result: Mtb bLac sens, UGM FP inh, Rv3671c inh, RecA splice inh) | Mtb FBA inh conf 65.7 | GDH-TPI counter-2 46.6
Cc1ccc(C)c(S(=O)(=O)N2CCCC2CNC(=O)C(=O)NC2CCCCCC2)c1 (configuration not stated)	none
COc1ccc(-c2nn(-c3ccccc3)cc2CNC[C@H]2O[C@@H](n3cnc4c(N)ncnc43)[C@H](O)[C@@H]2O)cc1	none (no result: RecA splice inh)
Cc1onc(-c2c(Cl)cccc2Cl)c1C(=O)N1CCCc2ccccc21	none
